# Data taken from PubChem BioAssay (NCI).
# About 83,000 compounds went through this panel and 20% of them were active in at least one assay; those are over-represented in the sample as a whole.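 96-well plates, one dose, 48 hours. Percent growth reported; active if below 10.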 A number with no mark means an inactive call. Active and inactive are the calls of the source.
# Columns and labels:
# Assay in all cases: NCI-60 one-dose screen, 48 h (100 = growth as untreated, 0 = no growth, -100 = all killed)
# Details in all cases: 10 µM unless noted
# SR leukemia = system: SR leukemia
# RPMI-8226 leukemia = system: RPMI-8226 leukemia
# OVCAR-8 ovarian = system: OVCAR-8 ovarian
# OVCAR-5 ovarian = system: OVCAR-5 ovarian
# OVCAR-4 ovarian = system: OVCAR-4 ovarian
# SK-OV-3 ovarian = system: SK-OV-3 ovarian
# IGROV1 ovarian = system: IGROV1 ovarian
# OVCAR-3 ovarian = system: OVCAR-3 ovarian
# HS 578T breast = system: HS 578T breast
# NCI/ADR-RES ovarian = system: NCI/ADR-RES ovarian
# T-47D breast = system: T-47D breast
# BT-549 breast = system: BT-549 breast
# MDA-MB-435 melanoma = system: MDA-MB-435 melanoma
# SW-620 colon = system: SW-620 colon
# MCF7 breast = system: MCF7 breast
# HCT-116 colon = system: HCT-116 colon
# HCC-2998 colon = system: HCC-2998 colon
# KM12 colon = system: KM12 colon
Compound,growth (SR leukemia),growth (RPMI-8226 leukemia),growth (OVCAR-8 ovarian),growth (OVCAR-5 ovarian),growth (OVCAR-4 ovarian),growth (SK-OV-3 ovarian),growth (IGROV1 ovarian),growth (OVCAR-3 ovarian),growth (HS 578T breast),growth (NCI/ADR-RES ovarian),growth (T-47D breast),growth (BT-549 breast),growth (MDA-MB-435 melanoma),growth (SW-620 colon),growth (MCF7 breast),growth (HCT-116 colon),growth (HCC-2998 colon),growth (KM12 colon)
COc1ccc(CCNc2nc3c(c(=O)n(Cc4ccc(Br)cc4)c(=O)n3C)n2C)cc1OC,98.9%,78.5%,90.5%,94%,80.1%,94.9%,83.2%,98.4%,91.1%,82.9%,66.2%,86.5%,99.2%,99.5%,94.4%,90.5%,101%,100%
O=[N+]([O-])c1ccc2c(c1)Cc1cc(F)ccc1-2,103%,89.3%,103%,96.6%,91.7%,99.1%,105%,113%,95.6%,106%,94.4%,105%,96.9%,96.3%,84.4%,102%,102%,109%
O=[N+]([O-])c1cnc(N2CCN(CC3CC3)CC2)nc1N1CCN(CC2CC2)CC1,115%,100%,104%,92.2%,95%,111%,90.6%,98.6%,77.5%,90.2%,100%,88.9%,98.1%,90.9%,96.4%,86%,99%,100%
CN1CCN(CCCOc2cccc3nc(Nc4ccc(Cl)c(F)c4)ccc23)CC1,-16% (active),23.9%,85%,58.6%,65.4%,82.7%,65.7%,69.9%,52.7%,49.7%,38.5%,80%,25.3%,-34.1% (active),-43.1% (active),31.6%,55.2%,-34.7% (active)
Cc1ccc2c(C(C[N+](=O)[O-])c3ccccc3F)c(-c3ccccc3)[nH]c2c1 (stereo unspecified),25.8%,51.5%,56.5%,74.4%,65.7%,31.5%,32%,13.2%,33.8%,23.9%,29.3%,50%,-30.3% (active),19.7%,24.4%,25.9%,73.9%,23.3%
Cc1ccc(NC(=O)C2CCC(CN3CCN(C)CC3)CC2)cc1Nc1nccc(-c2cccnc2)n1 (stereo unspecified),90.9%,96.6%,111%,92%,108%,110%,110%,103%,85.1%,97.5%,86.2%,103%,93.5%,98.4%,83.8%,101%,106%,97.3%
COc1cc(-c2nc3ccccc3[nH]2)ccc1OCc1nnc(-c2ccc(CC(C)C)cc2)o1,80.2%,83%,92.2%,114%,90.9%,99.1%,92.3%,95.2%,87.4%,89.8%,57.2%,88.5%,98%,103%,79.6%,82%,119%,102%
O=C(Cc1ccccc1Nc1c(Cl)cccc1Cl)NN1C(=O)/C(=C/c2ccc(Br)cc2)SC1=S,132%,106%,100%,100%,114%,100%,97.7%,109%,96.4%,105%,107%,105%,107%,98.5%,100%,103%,106%,107%
COc1cc(-c2nc3cc(Cl)c(Cl)cc3[nH]2)ccc1OCC(=O)N=Nc1c(O)[nH]c2ccccc12,-27.7% (active),-45.2% (active),-59% (active),-75% (active),-92.7% (active),-28.2% (active),-86.8% (active),-98.1% (active),-47.9% (active),85.3%,-63.4% (active),-90.3% (active),-94.9% (active),-46.9% (active),-76.1% (active),-75.6% (active),-91.1% (active),-81.5% (active)
O=C(Oc1cccnc1)c1ccsc1Nc1ccnc(C(F)(F)F)c1,17.6%,27.6%,84%,102%,60.2%,88.2%,35.9%,100%,109%,60.4%,72.7%,45%,82.6%,21%,58.2%,9.98% (active),114%,41%
C#CCOc1ccc2ncnc(N3CCC(NC(=O)CCl)CC3)c2c1,62.6% [8.25 µM],44.4% [8.25 µM],76.3% [8.25 µM],100% [8.25 µM],36.5% [8.25 µM],69.6% [8.25 µM],51.4% [8.25 µM],68.2% [8.25 µM],46.7% [8.25 µM],88.2% [8.25 µM],71% [8.25 µM],64.2% [8.25 µM],68.1% [8.25 µM],55.8% [8.25 µM],51.9% [8.25 µM],56.5% [8.25 µM],107% [8.25 µM],96.5% [8.25 µM]
CCOc1cc2ncc(C#N)c(Nc3ccc(OCc4cccc(F)c4)c(Cl)c3)c2cc1NC(=O)CC1CCSS1 (stereo unspecified),-9.65% (active),62.4%,44.2%,84.1%,-33.3% (active),-93.6% (active),-2.65% (active),37.3%,55.9%,78.9%,-0.0513% (active),44.6%,-26.4% (active),90.4%,2.9% (active),-24.7% (active),-25.1% (active),-67.6% (active)
COc1ccc(-c2nc3cc(C(=O)Nc4cc(OC)c(OC)c(OC)c4)ccc3n2C2CCCCC2)cc1,57.5%,91.7%,96.6%,98.1%,109%,104%,96.5%,101%,81.9%,98.3%,97.4%,94.6%,46%,92.5%,91.2%,93.5%,104%,91.9%
Cc1cc(N2CCCCC2)nc(NC2CCCC(Nc3ccnc4cc(Cl)ccc34)C2)n1 (stereo unspecified),-53.5% (active),-52.4% (active),-82.9% (active),11.2%,-38.8% (active),-71.7% (active),-33% (active),-69% (active),-48.6% (active),-41.8% (active),-58.5% (active),-67% (active),-92% (active),-66.7% (active),-50.2% (active),-86.6% (active),-62.3% (active),-29.7% (active)
O=C1CSC(=S)N1CCc1ccc(O)cc1,26.4%,37.9%,92.6%,101%,89.5%,99.2%,101%,78.3%,84.3%,94.7%,38.1%,105%,65.8%,53.8%,37.6%,71.5%,102%,8.84% (active)
Cn1cccc1-c1nc2c3c(ccc2[nH]1)C(=O)c1ccccc1C3=O,27.1%,61.5%,85.8%,90.4%,46.5%,118%,79.1%,95%,115%,81.8%,-18.8% (active),71.7%,105%,105%,11.6%,83.7%,86.3%,73.6%
O=C(COc1ccc(/C=C2\COc3ccccc3C2=O)cc1)Nc1nccs1,-2.82% (active),-0.182% (active),85%,93%,92.9%,127%,3.63% (active),95.8%,-38.3% (active),86.1%,90%,2.68% (active),105%,69.1%,15%,38.1%,168%,43.3%
